For 25 compounds, Potency results are on record in PubChem BioAssay (Tox21).

Records with an inconclusive call do not appear. A call without a number means that no potency is given here. Calls of active or inactive are those of the source. Calls come from the whole dose curve; as a rule, active = well fitted cell-killing curve with a large enough effect in the repeat runs; inconclusive = weak or mixed curves, or effect the other way; inactive = flat fitted curve, though single readings scatter.
Potency is the fitted concentration of half-maximal effect.

The assay in a line: qHTS RealTime-Glo MT Cell Viability Assay in HEK293 cells - 32 hour (AID 1224868). Note: nearly all actives have a fitted effect of over 50% in size. To be noted: RealTime-Glo luminescence; series mostly up to 76.8 µM. In outline:
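HEK293 cells were seeded at 600 cells/well together with NanoLuc luciferase and cell-permeant prosubstrate, preincubated 5 h at 37 C/5% CO2, then given compound in DMSO by pintool. Luminescence from viable-cell prosubstrate reduction was read repeatedly over 40 h.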
In general terms: Quantitative high-throughput screening tests each substance at several concentrations.
`COC(C)(C)OC`: the Potency result was “inactive”.
Take `CC(C)(C)C(O)/C=C/c1ccc2c(c1)OCO2` (stereo not given): the Potency result is “inactive”.
As for `CCCCCC`, the Potency result is “inactive”.
As to `COC(OC)OC`, the Potency result was “inactive”.
Turning to `CC1=C2[C@@H]([C@H](C)CC[C@H]2/C=C(\C)C(=O)O)[C@H](O)C1`, the Potency entry was “inactive”.
On to `Cc1ccc(NC(=O)N(C)C)cc1NC(=O)N(C)C`, for which the Potency entry was “inactive”.
For the compound `CNC1CCCN(c2c(F)cc3c(=O)c(C(=O)O)cn(C4CC4)c3c2OC)C1` (stereo not given), the Potency result is “inactive”.
Take `COc1ccc(-n2nc(C(F)F)cc2-c2ccc(S(C)=O)cc2)cc1` (stereo not given): the Potency result is “inactive”.
Consider `Cc1oc(=O)oc1COC(=O)[C@@H]1N2C(=O)[C@@H](NC(=O)[C@H](N)c3ccccc3)[C@H]2SC1(C)C`, for which the Potency result was “inactive”.
As for `NC(=O)c1ccccc1[N+](=O)[O-]`, the Potency entry is “inactive”.
In the case of `CN=C(N)NC(=O)Nc1c(C)cccc1C`, the Potency entry was “inactive”.
In the case of `CC(=O)Oc1cccc(O)c1`, the Potency entry is “inactive”.
For `N[C@@H](Cc1cc(I)c(O)c(I)c1)C(=O)O`, the Potency result was “inactive”.
Turning to `CCC1CCC(CCC(=O)O)C1` (stereo not given), the Potency entry is “inactive”.
The result for `CCOc1ncc(F)c(=O)[nH]1` reads “inactive”.
For the compound `CC(C)CC(O)CC(C)C`, the Potency entry was “inactive”.
Consider `C=Cc1ccc(OC(C)=O)cc1`, for which the Potency entry is “inactive”.
Take `CC(C)c1ccc(C#N)cc1`: the Potency was 15.5 µM (active).
Consider `SCCc1cnccn1`, for which the Potency result was “inactive”.
The result for `CCCCCCC(O)CCCCCCCCCCC(=O)OC` (stereo not given) reads “inactive”.
In the case of `CCCCC(CC)COS(=O)(=O)O` (stereo not given), the Potency result is “inactive”.
For `Nc1ccn([C@H]2CS[C@@H](CO)O2)c(=O)n1`, the Potency entry is “inactive”.
Take `Cc1ccc(Nc2c(F)cccc2Cl)c(CC(=O)O)c1`: the Potency result is “inactive”.
On to `CCCCCCCCCCCCCC(=O)OCC(O)CO` (stereo not given), for which the Potency entry was “inactive”.
As to `COc1ccc(/C=C/C(=O)c2ccc(OC)cc2OC)cc1`, the Potency result was “inactive”.
